According to PubChem BioAssay (NCI):
This is part of a sample that, as a whole, favours compounds with a hit. Of some 83,000 tested, about 20% had one in any assay.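 The test compound was applied at a single concentration to cells in 96-well plates for 48 hours, and percent growth was recorded.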 Unmarked numbers belong to inactive results. Activity calls are given as the source filed them. Rule for the calls: active = growth percent below 10; inactive = the rest.

Tests used:
Experiment in all cases: NCI-60 one-dose screen, 48 h (100 = growth as untreated, 0 = no growth, -100 = all killed)
Conditions in all cases: 10 µM unless noted
DU-145 prostate = tested on: DU-145 prostate
K-562 leukemia = tested on: K-562 leukemia
MALME-3M melanoma = tested on: MALME-3M melanoma
MDA-MB-231 breast = tested on: MDA-MB-231 breast
RXF 393 renal = tested on: RXF 393 renal
SF-268 CNS = tested on: SF-268 CNS
SF-295 CNS = tested on: SF-295 CNS
SF-539 CNS = tested on: SF-539 CNS
UACC-257 melanoma = tested on: UACC-257 melanoma
M14 melanoma = tested on: M14 melanoma
HCT-15 colon = tested on: HCT-15 colon
HT29 colon = tested on: HT29 colon
SNB-75 CNS = tested on: SNB-75 CNS
SNB-19 CNS = tested on: SNB-19 CNS
U251 CNS = tested on: U251 CNS
PC-3 prostate = tested on: PC-3 prostate
SK-MEL-5 melanoma = tested on: SK-MEL-5 melanoma
UACC-62 melanoma = tested on: UACC-62 melanoma
LOX IMVI melanoma = tested on: LOX IMVI melanoma
SK-MEL-28 melanoma = tested on: SK-MEL-28 melanoma

| Compound | growth (DU-145 prostate) [%] | growth (K-562 leukemia) | growth (MALME-3M melanoma) | growth (MDA-MB-231 breast) | growth (RXF 393 renal) | growth (SF-268 CNS) [%] | growth (SF-295 CNS) [%] | growth (SF-539 CNS) | growth (UACC-257 melanoma) | growth (M14 melanoma) | growth (HCT-15 colon) | growth (HT29 colon) | growth (SNB-75 CNS) [%] | growth (SNB-19 CNS) [%] | growth (U251 CNS) | growth (PC-3 prostate) [%] | growth (SK-MEL-5 melanoma) [%] | growth (UACC-62 melanoma) | growth (LOX IMVI melanoma) | growth (SK-MEL-28 melanoma) |
| --- | --- | --- | --- | --- | --- | --- | --- | --- | --- | --- | --- | --- | --- | --- | --- | --- | --- | --- | --- | --- |
| COc1ccc(/C(=C/c2cc(OC)c(OC)c(OC)c2)[N+](=O)[O-])cc1 | 16.3 | 3.58% (active) | -10.8% (active) | 9.98% (active) | -85.1% (active) | 17.6 | 103 | -11.3% (active) | 31.8% | 2.06% (active) | -41.3% (active) | -14.2% (active) | 49.2 | 55.2 | 5.34% (active) | 35.1 | 70.7 | -7.25% (active) | -80.3% (active) | 1.77% (active) |
| O=C(NCCNc1nccc(-c2c(-c3cccc(O)c3)nc3sccn23)n1)Nc1cc(C(F)(F)F)cc(C(F)(F)F)c1 | 97.1 | 72.7% | 60.5% | 41.4% | 41.4% | 69.4 | 66.7 | 96.5% | 57% | 21.4% | 79.2% | 63.1% | 66.1 | 90.8 | 77% | 51.2 | 59.7 | 54.4% | 60.6% | 68.8% |
| C=C1C(=O)O[C@H]2[C@H]1CC/C(COC(=O)OC/C1=C/CC[C@@]3(C)O[C@H]3[C@H]3OC(=O)[C@@H](CN(C)C)[C@@H]3CC1)=C\CC[C@@]1(C)O[C@@H]21 | 15.3 | 1.85% (active) | -34.7% (active) | -10.4% (active) | -81.5% (active) | 63.1 | 94.7 | -12.1% (active) | -28% (active) | -22.9% (active) | 1.8% (active) | -8% (active) | 91 | 80.3 | 60.6% | 72.7 | 46.9 | -28.1% (active) | -72.3% (active) | -18.3% (active) |
| Nc1ncnc2c1ccn2-c1cccc(NC(=O)c2cccc(C(F)(F)F)c2)c1 | 81.8 | 59% | 98.4% | 58.4% | 58.5% | 67.5 | 36.4 | 64.4% | 93.2% | 83.9% | 41.7% | 58.4% | 67 | 88.4 | 44.9% | 51.7 | 41.1 | 77.3% | 62.2% | 85.1% |
| COc1ccc(/C=C2/C(=O)Nc3cc(Cl)c(-c4csc(N)n4)cc32)cc1 | 67.5 | 13.6% | 75.1% | 27.3% | 59.7% | 58.7 | 52.4 | 37.8% | 82.7% | 29.9% | 39.9% | 27.9% | 37.5 | 45.5 | 46.3% | 50.3 | 19.1 | 37.6% | 48.6% | 70.1% |
| Cc1ccc(N(CC2=NCCN2)c2cccc(O)c2)cc1 | 112 | 86.3% | 90.4% | 113% | 98.5% | 107 | 83.3 | 106% | 103% | 103% | 102% | 107% | 84.9 | 103 | 88.8% | 92.1 | 99.2 | 105% | 95% | 108% |
| C[C@]12O[C@H]1[C@H](O)c1c(cc(O)c3c1C(=O)c1cccc(O)c1-3)C2=O | 111 | 93.9% | 100% | 94% | 123% | 107 | 102 | 99.6% | 89% | 89.8% | 103% | 92.9% | 86.3 | 104 | 97.6% | 87.3 | 97.7 | 88.2% | 87.8% | 107% |
| COc1ccc(-c2nnc(SCC(=O)N3CCN(c4cc5c(cc4F)c(=O)c(C(=O)O)cn5C4CC4)CC3)o2)cc1OC | 99.3 | 74.5% | 101% | 110% | 118% | 104 | 89.1 | 96.5% | 101% | 76.2% | 93.6% | 94.6% | 98.4 | 97.4 | 98.4% | 59.2 | 99.7 | 97.7% | 81.6% | 95.2% |
